# Hit rate of the full screen: of about 2,100 compounds, about 770 (37%) were called active.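 The calls were made as follows: active = by-eye trace score of 1 for enhancers or -1 for inhibitors, so actives lie on both sides (some results past the limit were not filed as active); inactive = score 0, or 3 fluorescent, or 4 baseline rise.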 The list shows a part of the results.
# Target: G protein-activated inward rectifier potassium channel 2 (Homo sapiens) + G protein-activated inward rectifier potassium channel 1 (Homo sapiens) (UniProt P48051+P48549)
# Test: GIRK1/2 thallium flux modulators, retest, confirmation, cell-based, HEK293 rmGlu8/hGIRK1/2, FluoZin-2 (AID 623911)
# Details: HEK293 rmGlu8/hGIRK1/2, thallium flux FluoZin-2; actives lie on both sides; glutamate co-added at its EC20 level
# G protein-activated inward rectifier potassium channel 2 (Homo sapiens) + G protein-activated inward rectifier potassium channel 1 (Homo sapiens), sequence (P48051 whole entry, looked up): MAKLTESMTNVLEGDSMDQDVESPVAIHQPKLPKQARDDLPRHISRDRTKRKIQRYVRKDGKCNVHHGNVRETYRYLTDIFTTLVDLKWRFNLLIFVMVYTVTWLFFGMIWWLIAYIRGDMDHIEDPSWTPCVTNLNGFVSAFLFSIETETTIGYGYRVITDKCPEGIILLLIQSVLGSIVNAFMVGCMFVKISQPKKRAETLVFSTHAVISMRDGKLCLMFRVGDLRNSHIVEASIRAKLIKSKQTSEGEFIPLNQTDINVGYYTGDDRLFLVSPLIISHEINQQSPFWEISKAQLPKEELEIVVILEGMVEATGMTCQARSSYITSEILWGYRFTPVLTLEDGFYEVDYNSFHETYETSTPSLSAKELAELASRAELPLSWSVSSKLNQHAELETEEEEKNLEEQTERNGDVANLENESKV
# G protein-activated inward rectifier potassium channel 2 (Homo sapiens) + G protein-activated inward rectifier potassium channel 1 (Homo sapiens), sequence (P48549 whole entry, looked up): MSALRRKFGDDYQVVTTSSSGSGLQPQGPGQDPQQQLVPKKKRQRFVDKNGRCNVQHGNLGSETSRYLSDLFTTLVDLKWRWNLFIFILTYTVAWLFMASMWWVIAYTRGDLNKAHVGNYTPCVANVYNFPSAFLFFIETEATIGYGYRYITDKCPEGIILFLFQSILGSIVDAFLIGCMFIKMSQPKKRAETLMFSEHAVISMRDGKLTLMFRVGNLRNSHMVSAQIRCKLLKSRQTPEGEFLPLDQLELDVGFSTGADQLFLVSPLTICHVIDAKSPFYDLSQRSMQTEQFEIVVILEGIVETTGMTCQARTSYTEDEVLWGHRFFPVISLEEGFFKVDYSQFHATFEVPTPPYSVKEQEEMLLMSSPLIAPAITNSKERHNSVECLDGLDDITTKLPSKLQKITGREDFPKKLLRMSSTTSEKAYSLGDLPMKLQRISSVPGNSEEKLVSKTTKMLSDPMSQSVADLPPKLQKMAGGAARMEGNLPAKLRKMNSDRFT
row,SMILES,manual score
1,CN=C(C)C1=C(O)C(C(=O)OC)C(C)(C)CC1=O (stereo not given),0 (inactive)
2,CC(C)OC(=O)CC12CN3CN(C1)CC(CC(=O)OC(C)C)(C3)C2=O,0 (inactive)
3,Cc1c(C#N)c2ccccc2n1CC(=O)O,0 (inactive)
4,Cc1ccc(C)c(C(=O)c2c(C)nc3sccn23)c1,-1 (active)
5,COc1ccc(-c2nnc3sc(C4CCCCC4)nn23)cc1OC,0 (inactive)
6,CC1(C)CC(=O)C2=C(C1)NC(SCC(=O)Nc1ccccc1)=C(C#N)C2c1ccco1 (stereo not given),0 (inactive)
7,CCOC(=O)C1=C(C)NC2=C(C(=O)CC(c3ccc(OC)c(OC)c3)C2)C1c1ccc(C)o1 (stereo not given),0 (inactive)
8,CCc1sc(NC(=O)CN2CCOCC2)nc1-c1ccccc1,0 (inactive)
9,CCC1c2ccc(C)n2CCN1C(=O)Nc1ccccc1C(=O)OC (stereo not given),0 (inactive)
10,Cn1c(CNc2nc3ccccc3n2CCN2CCCCC2)nc2ccccc21,-1 (active)
11,CCc1ccccc1N(C)C(=O)CCc1nc(-c2ccc(C)cc2)no1,-1 (active)
12,COc1ccc(-c2nnc(NC(=O)c3ccc(S(=O)(=O)N4CCc5ccccc5C4)cc3)o2)cc1,0 (inactive)
13,CCOC(=O)C1=NN(C(=O)c2ccccc2)C(O)(c2ccc(C)cc2)C1 (stereo not given),1 (active)
14,Cc1ccc(C(=O)NNC(=S)Nc2cccc3ccccc23)s1,0 (inactive)
15,COc1ccc(-c2onc(C)c2-c2ccc(C(=O)OC(C)C)o2)c(O)c1,0 (inactive)
16,COc1ccc(/C=C2\N=C(SC)NC2=O)cc1,1 (active)
17,Fc1ccc(-c2nnc3ccc(N4CCc5ccccc5C4)nn23)cc1,0 (inactive)
18,CN(C(=O)CSC1=Nc2ccccc2C2=NC(c3ccccc3)C(=O)N12)C1CCCCC1 (stereo not given),-1 (active)
19,CC(C)CNC(=S)NC(=O)c1ccc(F)cc1,1 (active)
20,CCCCN(Cc1ccccc1)S(=O)(=O)c1ccc2[nH]c(=O)oc2c1,0 (inactive)
21,CCCN1CCC(NC(=O)Nc2ccc(F)cc2F)CC1,0 (inactive)
22,Cn1cc(S(=O)(=O)Nc2ccc(F)cc2F)c(=O)n(C)c1=O,0 (inactive)
23,N#CCN1C(=S)N=C(Nc2cccc(Cl)c2)C12CCCCC2,0.5 (inactive)
24,CC(=O)Oc1ccc2c(c1)Oc1cc(OC(C)=O)ccc1C21OC(=O)c2ccccc21,3 (inactive)
25,COc1ccc(C2C(C(N)=O)=C(C)Nc3nc(-c4cccc(Cl)c4)nn32)cc1OC (stereo not given),0 (inactive)
26,CCOC(=O)C(C)Sc1nnc(-c2c[nH]c3ccccc23)n1C (stereo not given),-0.5 (inactive)
27,C=C(C)C1CC=C(C)/C(=N/NC(=O)c2ccc(NC(=O)CCC)cc2)C1 (stereo not given),0 (inactive)

row,SMILES,manual score
1,CN=C1S/C(=C\c2cc(C)n(-c3ccccc3F)c2C)C(=O)N1C,0 (inactive)
2,CC(CCc1ccccc1)NC(=O)N1CCOCC1 (stereo not given),0 (inactive)
3,Cc1cc(C)c(-n2c(C)cc(/C=C3/NC(=O)NC3=O)c2C)c(C)c1,-1 (active)
4,O=C(Nc1ccc(SC(F)F)cc1)C12CCC(CC1)C2,1 (active)
5,S=C1CCSc2ccc(Cl)cc2N1,1 (active)
6,O=C(Nc1nc(=O)c2ccccc2s1)c1ccc(Cl)cc1,1 (active)
7,CSc1ccccc1NC(=O)Nc1ccccc1,1 (active)
8,O=c1c2c(nc3c(-c4ccccc4)c[nH]n13)CCCC2,0 (inactive)
9,COc1ccc(NC(=O)C(=O)NNC(=O)c2cccs2)c(OC)c1,1 (active)
10,O=C1CS/C(=N\C(=O)N2c3ccccc3Sc3ccccc32)N1,0 (inactive)
11,N=c1oc2ccc3ccccc3c2cc1-c1nc(-c2ccccc2)cs1,3 (inactive)
12,O=C(NNC(=O)c1cccs1)Nc1cccc(Cl)c1,1 (active)
13,CCn1c(SCC(=O)Nc2oc(-c3ccccc3)c(-c3ccccc3)c2C#N)nnc1-c1ccco1,0 (inactive)
14,Cc1ccc(C)n1-c1ccc(C(=O)NN)cc1,0 (inactive)
15,COc1cc(OC)c(NC(=O)CCNC(=O)Cn2cnc3ccccc3c2=O)cc1Cl,0 (inactive)
16,COc1ccc(-c2c(S(=O)(=O)c3ccccc3)cnn2-c2ccccc2)cc1,-1 (active)
17,CN(C)c1nc(OCCNC(=O)COc2ccc(Cl)cc2Cl)nc(N2CCOCC2)n1,-1 (active)
18,CC1CCCN(Cc2cccc(Oc3ccccc3)c2)C1 (stereo not given),0.5 (inactive)
19,Cc1cc2cc3c(cc2nc1SCC(=O)N1CCN(C(=O)c2ccco2)CC1)OCO3,0 (inactive)
20,S=C(Nc1ccccc1Cl)Nc1ccc(Cl)cc1Cl,1 (active)
21,COc1cc(OC)cc(C(=O)NC(=S)NCCc2ccccc2)c1,0 (inactive)
22,Clc1ccccc1-c1nnc2sc(CCc3ccccc3)nn12,0 (inactive)
23,COC(=O)c1sccc1NC(=O)CSc1ccccc1NS(=O)(=O)c1cc(Cl)ccc1Cl,0 (inactive)
24,CCc1c(C)c(C#N)c2nc3ccccc3n2c1NCc1ccco1,-1 (active)
25,CCN(C#N)c1nc(NC(C)C)nc(NC(C)C)n1,0 (inactive)
26,O=C(c1ccc2nccnc2c1)N1CCN(Cc2ccc3c(c2)OCO3)CC1,1 (active)
27,CCOC(=O)C1=C(c2ccccc2)NC(SC)=C(C#N)C1c1ccco1 (stereo not given),0 (inactive)

row,SMILES,manual score
1,CCN(CC)c1ccc(NC(=O)c2nc3nc(C)cc(C(F)F)n3n2)cc1,0 (inactive)
2,CC(C)c1cc(C(F)(F)F)n2nc(C(=O)Nc3ccc4c(c3)OCO4)cc2n1,0 (inactive)
3,O=C(O)c1ccccc1C(=O)Nc1ccc(-c2csc(-c3ccccc3)n2)cc1,0 (inactive)
4,CCCN(CCC)C(=S)NC(=O)c1ccc(Cl)cc1Cl,1 (active)
5,CCc1nc2cc(Cl)c(Cl)cc2[nH]1,1 (active)
6,COc1cc(/C=C(\C#N)C(=O)Nc2cccnc2)ccc1OC(C)C,0 (inactive)
7,O=S(=O)(Nc1cc(Sc2cccc3cccnc23)c(O)c2ccccc12)c1ccc(F)cc1,0 (inactive)
8,C=CCOn1c(=O)c(-c2cccs2)[n+]([O-])c2ccccc21,3 (inactive)
9,Cc1csc(NC(=O)C(Cc2ccccc2)n2cccc2)n1 (stereo not given),0 (inactive)
10,Cc1cc(CC(C)C)n(-c2nc3ccccc3c(=O)n2OCC(N)=O)n1,0 (inactive)
11,COc1cccc2sc(Nc3nnc(-c4cccs4)o3)nc12,1 (active)
12,COc1cccc(NC(=O)Nc2cccs2)c1,1 (active)
13,Cc1cc(NC(=O)CSc2nc3ccccc3c(=O)n2Cc2ccccc2)no1,0 (inactive)
14,COc1ccccc1NC(=O)C(=O)NNC(=O)c1ccco1,1 (active)
15,O=C(NC(=S)Nc1nc2c(s1)CCCC2)c1ccccc1,0 (inactive)
16,O=C(CSc1c[nH]c2ccccc12)NCc1ccc2c(c1)OCO2,-0.5 (inactive)
17,O=C(N1CCCCC1)N1CCN(C(=O)N(c2ccccc2)c2ccccc2)CC1,0 (inactive)
18,CC(C)NC(=S)NC(=O)c1ccc(Cl)cc1Cl,1 (active)
19,S=c1[nH]nc(COc2ccccc2)n1C1CCCCC1,0 (inactive)
20,C=CCn1c(O)c(N=NC(=O)OC(C)(C)C)c2ccccc21,1 (active)
21,Fc1ccc(NC(=S)Nc2ccccc2OC(F)F)cc1Cl,1 (active)
22,COc1cccc(-c2nnc(Nc3nc4c(F)cccc4s3)o2)c1,1 (active)
23,CC(C)(C)C(=O)Nc1nc2c(s1)COc1ccccc1-2,-0.5 (inactive)
24,Cc1ccc(-c2nnn(CC(=O)NC3CC4CCC3C4)n2)cc1 (stereo not given),1 (active)
25,CCCC(=O)Nc1ccc(NC(=O)C23CC4CC(CC(C4)C2)C3)cn1,0 (inactive)
26,S=c1[nH]c2cc(Cl)ccc2s1,1 (active)
27,COCCn1nnnc1C(c1ccccc1)N1CCN(c2ccccc2)CC1 (stereo not given),0 (inactive)

row,SMILES,manual score
1,O=c1c2cccnc2[nH]c(=S)n1CCCN1CCN(c2ccc(F)cc2)CC1,0 (inactive)
2,CCOC(=O)CSc1nnc(-c2ccccc2OC)o1,-0.5 (inactive)
3,CSc1cccc(NC(=O)COc2ccccc2)c1,1 (active)
4,COc1ccc(Cl)cc1C(=O)CSc1nnnn1C1CCCC1,0 (inactive)
5,Cc1ccccc1C(=O)NNC(=O)C(=O)Nc1cccc(Cl)c1C,1 (active)
6,CCOc1ccccc1C1CC(=O)NC(SCC)=C1C#N (stereo not given),0 (inactive)
7,CCOc1ccccc1Cn1c(=O)oc2ccc(C)cc21,-1 (active)
8,CN1CCN(C(=S)NC(=O)/C=C/c2cccc3ccccc23)CC1,0 (inactive)
9,O=C(NCc1ccccc1)C(=O)Nc1nc(C23CC4CC(CC(C4)C2)C3)cs1,0 (inactive)
10,O=C1CCC(/C=C/c2ccccc2)=NN1Cc1ccc(Cl)c(Cl)c1,0 (inactive)
11,O=C(CCN1C(=O)COc2ccccc21)NCCCN1CCc2ccccc2C1,0 (inactive)
12,Cc1ccc(-c2nnn(CC(=O)N3CCCCC3)n2)c(-n2cnnn2)c1,0 (inactive)
13,CCC(C)NC(=O)CN1C(=O)CC(C)(C)S(=O)(=O)c2ccccc21 (stereo not given),0 (inactive)
14,O=C(NC(NC(=S)Nc1ccc(Cl)cc1Cl)C(Cl)(Cl)Cl)c1cccc([N+](=O)[O-])c1 (stereo not given),1 (active)
15,COc1ccc(C)cc1NC(=O)NCCC1=CCCCC1,1 (active)
16,CC1=CC(=O)OC1Cc1ccncc1 (stereo not given),0 (inactive)
17,CC(C)(C)c1csc(NC(=O)c2ccc3nccnc3c2)n1,0 (inactive)
18,CC(C)n1c(-c2ccc(C(C)(C)C)cc2)n[nH]c1=S,0 (inactive)
19,Cc1cc(C(=O)CSc2nnc(-c3ccncc3)n2-c2ccccc2)c(C)n1C,0 (inactive)
20,CCOCc1c(C(=O)OCC(=O)Nc2ccc(C)c(S(=O)(=O)N(C)C)c2)oc2ccccc12,1 (active)
21,COC(=O)c1ccccc1NC(=S)NC(=O)COc1ccccc1,1 (active)
22,CCc1ccc2c(c1)C1(NN=C(c3cccc4ccccc34)S1)C(=O)N2 (stereo not given),0 (inactive)
23,COc1ccc(C(=O)N/N=C/c2ccc3cccc(OCc4ccccc4)c3n2)cc1,0 (inactive)
24,CCOC(=O)c1c(NC(=O)CSc2nnc(Cc3csc(N)n3)n2C)sc(C)c1C,-1 (active)

# Source: PubChem BioAssay AID623911 (Vanderbilt High Throughput Screening Facility, 2012)
